Reference: the supplement of paper PMC9897528
Unmarked numbers belong to inactive results.

Tested on: Scedosporium aurantiacum CBS 136046
Assay: growth inhibition relative to DMSO control (OD600); higher = more antifungal activity, active = 80 or more; extreme values may be limits of the assay
Conditions: 5 µM; 72 h; 37 °C
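Further: conidia screened in RPMI 1640 medium under 5% CO2, growth read by spectrophotometer, medium with 0.5% DMSO serving as the untreated reference.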

| Compound | growth inhibition |
| --- | --- |
| NC(=O)c1c(N)sc2c1CCCCC2 | 6.23% |
| Cc1ccc(Oc2ccccc2-c2csc(N=C3NCCCN3)n2)c(C)c1 | 68% |
| CN(C(=O)C1(c2ccc(Cl)cc2)CCC1)c1ccccc1 | 13.9% |
| O=[N+]([O-])c1cn(Cc2nc(O)nc(O)c2Br)cn1 | 20.5% |
| CC(=N)N1CC[C@H](SC2=C(C(=O)O)N3C(=O)[C@@H]([C@@H](C)O)[C@H]3C2)C1 | 5.55% |
| CC(=O)Nc1cc(NS(=O)(=O)c2ccc(Cl)cc2)cc2c(Cl)[nH]nc12 | 21.6% |
| O=C(CP(=O)(O)O)NCCc1cccc(Oc2ccccc2)c1 | 31.5% |
| C[C@@H]1O[C@@H]1P(=O)(O)O | 3.95% |
| CCC(C)(C)c1ccc(CC(C)CN2C[C@@H](C)O[C@@H](C)C2)cc1 (stereo partly drawn) | 84.7% (active) |
| COc1cc(NS(=O)(=O)c2ccc(C)cc2)c2ncccc2c1 | 27.9% |
| O=c1cc(NCCCN[C@@H]2CCOc3c(Br)cc(Br)cc32)[nH]c2ccsc12 | 17.3% |
| C=C(C)n1c(=O)n(Cc2ccccc2C)c2ccccc21 | 21.5% |
| Cc1c(F)cccc1NC(=O)Nc1ccc(Cl)c(S(=O)(=O)[C@H]2CCCNC2)c1O | 4.56% |
| CC(C)Oc1ccc(-c2nc(-c3cccc4c3CC[C@@H]4NCCO)no2)cc1C#N | 25.4% |
| Nc1nc(-c2ccccc2)nc2c1ncn2[C@@H]1O[C@H](COS(=O)(=O)NC(=O)c2ccccc2O)[C@@H](O)[C@H]1O | 30% |
| NC1C2CC3CC(C2)CC1C3 (stereo not drawn) | 23.6% |
| NC(=S)N/N=C/c1ncccc1N | 23.2% |
| COc1ccc(CNC(=O)C(NS(=O)(=O)c2ccc3nc(C)sc3c2)C(C)C)cc1 (stereo not drawn) | 26.3% |
| OC(Cn1cncn1)(Cn1cncn1)c1ccc(F)cc1F | 29.9% |

| Compound | growth inhibition |
| --- | --- |
| O=S(=O)(Nc1ccccc1)c1ccc(NC(=S)Nc2ccccc2)cc1 | 24.2% |
| O=C(Nc1ncc(Cc2cccc3ccccc23)s1)C1CCCCC1 | 4.7% |
| Nc1nnnn1CCOc1c2[nH]c3ccc(Cl)cc3c2cc2c1[nH]c1ccc(Cl)cc12 | 49.3% |
| O=S(=O)(Nc1ccc(O)cc1)c1cccc2cccnc12 | 13.2% |
| CC(C)Nc1nc2cc(Cl)c(Cl)cc2n1[C@H]1O[C@@H](CO)[C@H](O)[C@@H]1O | 8.22% |
| C=CCc1cc(Cc2cnc(N)nc2N)cc(OC)c1O | 0% |
| Nc1nc(F)nc2c1ncn2[C@H]1O[C@@H](CO)[C@H](O)[C@@H]1O | 33.8% |
| Nc1ccc(-c2nc3cc(C(F)(F)F)ccc3n2C23CC4CC(CC(C4)C2)C3)cc1 | 27.1% |
| Cc1onc(-c2ccccc2)c1-c1ccc(S(N)(=O)=O)cc1 | 41.2% |
| Oc1ccc(NCc2ccccc2OCc2ccccc2)cc1 | 10% |
| O=C(NCc1ccccc1Cl)c1cnc2ccccc2n1 | 10.6% |
| O=C(N[C@H](Cc1cccc2ccccc12)C(=O)NCCc1c[nH]cn1)C1Cc2ccccc2C1 | 2.31% |
| O=C(CSc1nnc(Br)n1-c1ccc(C2CC2)c2ccccc12)Nc1ccc(C(=O)O)cc1Cl | 18.4% |
| OCCCCn1cnc2c(O)nc(NCc3ccc(Cl)c(Cl)c3)nc21 | 5.51% |
| CCn1cc(C(=O)O)c(=O)c2cc(F)c(N3CCNC(C)C3)c(F)c21 (stereo not drawn) | 4.34% |
| COc1cccc(N2CCN(C3=Nc4c(F)cccc4[C@H](CC(=O)O)N3c3cc(C(F)(F)F)ccc3OC)CC2)c1 | 9.61% |
| COc1ccc2sc3c(c2c1)NC(C)CNC3=O (stereo not drawn) | 7.39% |
| CCCCCOc1ccc(/C=C2\Oc3c(ccc(O)c3O)C2=O)c(O)c1 | 1.85% |
| O=C(Nc1ccc(N2CCN(C(=O)c3ccccc3)CC2)cc1)c1ccc2c(c1)OCO2 | 16.5% |
